Data from PubChem BioAssay.

Experiment: basal RPMI8226 viability, no added stimulus, profiling panel, cell-based, calcein-AM fluorescence, 48 h, PK04 Diversity Set (AID 1166);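 also: cells grown under basal conditions without added stimulus; test concentration not given here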
Conditions: RPMI8226 myeloma viability, higher = more signal

Structure (SMILES)	z-score
CN(C)C(=O)[C@@]1(CCS(=O)(=O)c2ccccc2)N=C(c2ccc(OCCCO)cc2)O[C@H]1c1ccccc1CN=[N+]=[N-]	-0.314
Cc1ccc(S[C@]2(C(=O)NCc3ccccc3)CC(=O)N(C3Cc4ccccc4C3)[C@@H]2c2ccc(CO)cc2I)cc1	-1.52
C=C(C)[C@@H]1CC=C(C(O)C2C=CC3C(=O)N(C4CCCCC4)C(=O)C3N2Nc2ccc(OC)cc2)CC1 (stereo not given in full)	-0.0663
CC(C)(C)N1CC=CC23O[C@@H]4C=CCCOC(=O)C4[C@H]2C(=O)N(CCCO)[C@@H]3C1=O (stereo not given in full)	-0.783
CN(C)C(=O)[C@]1(Cc2ccccc2N=[N+]=[N-])N=C(c2ccc(OCCCO)cc2)O[C@@H]1c1ccccc1CN=[N+]=[N-]	-3.03
COC(=O)[C@@]1(Cc2ccc(OC)cc2)[C@H]2c3cc(C(=O)N4CCCC4)n(Cc4ccc(C)o4)c3C[C@H]2CN1C(=O)c1ccccc1	-4.69
[N-]=[N+]=NCc1ccccc1C[C@]1(C(=O)NCCN2CCOCC2)N=C(c2ccc(OCCCO)cc2)O[C@H]1c1ccccc1	-1.06
CCCCCCC#C[Si](O[C@H](c1ccccc1)c1cn(Cc2cccc(Cl)c2)nn1)(C(C)C)C(C)C	-0.695
COCCOC(=O)N1C(=O)[C@@]2(c3cc(C#CC4(O)CCCCCC4)ccc31)[C@H](C(=O)N1CCN(c3ncccn3)CC1)[C@H]1C(=O)O[C@H](c3ccccc3)[C@H](c3ccccc3)N1[C@@H]2c1ccc(O)cc1	-0.372
COc1ccc(C(=O)Nc2ccc3c(c2)[C@]2(O[C@@H](CCO)[C@H]([Si](C)(C)c4ccc(OC)cc4)[C@H]2C)C(=O)N3Cc2ccccc2)cc1	-2.99
